One test has as its system Klebsiella pneumoniae. As to conditions: Concentration 20 uM; ASSAY_TEST Inhibition of Bacterial Growth; detection method Absorption (OD600); MEDIA CAMHB; plate type 384well; NBS; CORNING #3640; time 18 hr.
The test system of a further test is Candida albicans. The settings on record: 20 µM.
Another test relates to Cryptococcus neoformans. As to conditions: Concentration 20 uM; ASSAY_TEST Inhibition of Fungal Growth; detection method Resazurin; Absorption (OD600-OD570); plate type 384well; NBS; CORNING #3640.

Structures are written as SMILES. Entries with a potency or affinity are not part of this list.

In the case of `CC(C)N(CCC(C(N)=O)(c1ccccc1)c1ccccn1)C(C)C.O=P(O)(O)O` (centres undefined) [DISOPYRAMIDE PHOSPHATE], the Inhibition in the test on Klebsiella pneumoniae amounted to 5.68%; in the test on Candida albicans it was 3.35%; in the test on Cryptococcus neoformans, 0.14%.

On to `CC(C)c1cccc(C(C)C)c1O` [PROPOFOL], for which the Inhibition in the test on Klebsiella pneumoniae was 12.14%; in the test with Candida albicans, 2.62%; in the test on Cryptococcus neoformans, -1.51%.

For `c1ccc(Cn2ccnc2)cc1`, the Inhibition in the test on Klebsiella pneumoniae was found to be 8.34%; in the test with Candida albicans, 2.99%; in the test with Cryptococcus neoformans, 0.79%.

On to `Cl.N=C(N)NC(=O)c1nc(Cl)c(N)nc1N.O.O` [AMILORIDE HYDROCHLORIDE], for which the Inhibition is 12.19% in the test with Klebsiella pneumoniae, 4.98% in the test with Candida albicans and -6.3% in the test with Cryptococcus neoformans.

With `Cc1cc(NS(=O)(=O)c2ccc(N)cc2)no1` [SULFAMETHOXAZOLE], the Inhibition in the test with Klebsiella pneumoniae turned out to be 4.09%; in the test on Candida albicans, 6.42%; in the test with Cryptococcus neoformans, 2.83%.

In the case of `CN(C)CCC=C1c2ccccc2CCc2ccccc21.Cl` [AMITRIPTYLINE HYDROCHLORIDE], the Inhibition in the test on Klebsiella pneumoniae was 11.13%; in the test with Candida albicans, 3.15%; in the test on Cryptococcus neoformans, -4.46%.

Take `Nc1nc2ccc(Cl)cc2c2nc(-c3ccco3)nn12` [CGS-15943]: the Inhibition in the test with Klebsiella pneumoniae is 10.58%; with Candida albicans, 6.09%; in the test on Cryptococcus neoformans, -14.37%.

For `CCC(COC(=O)c1cc(OC)c(OC)c(OC)c1)(c1ccccc1)N(C)C.O=C(O)/C=C\C(=O)O` (centres undefined), the Inhibition with Klebsiella pneumoniae was 22.71%; in the test with Candida albicans it was 3.77%; in the test on Cryptococcus neoformans, -7.66%.

For the compound `CC[C@@H](C(N)=O)N1CCCC1=O`, the Inhibition in the test with Klebsiella pneumoniae is 13.35%; in the test with Candida albicans, 2.36%; in the test on Cryptococcus neoformans it was -2.67%.

In the case of `COc1cc2c(cc1OC)[C@@]13CCN4CC5=CCO[C@H]6CC(=O)N2[C@H]1[C@H]6[C@H]5C[C@H]43` [BRUCINE], the Inhibition is 6.18% in the test with Klebsiella pneumoniae, 2.36% in the test with Candida albicans and -1.81% with Cryptococcus neoformans.

On to `CCOC(=O)C1(c2ccccc2)CCN(CCC(C#N)(c2ccccc2)c2ccccc2)CC1.Cl` [DIPHENOXYLATE HYDROCHLORIDE], for which the Inhibition in the test on Klebsiella pneumoniae is 2.24%; in the test with Candida albicans, 4.81%; with Cryptococcus neoformans, -16.2%.

On to `CNCCC(Oc1ccc(C(F)(F)F)cc1)c1ccccc1.Cl` (centres undefined) [FLUOXETINE HYDROCHLORIDE], for which the Inhibition is 3.44% with Klebsiella pneumoniae, 1.79% with Candida albicans and -8.4% with Cryptococcus neoformans.

As to `NC(=O)OCCCc1ccccc1` [PHENPROBAMATE], the Inhibition with Klebsiella pneumoniae is 12.49%; in the test on Candida albicans it was 3.16%; in the test on Cryptococcus neoformans it was -1.72%.

In the case of `COc1ccc2[nH]cc(CCN)c2c1` [5-METHOXYTRYPTAMINE], the values for the Inhibition with Klebsiella pneumoniae, in the test with Candida albicans and with Cryptococcus neoformans were 5.41%, 3.97% and -39.41%, respectively.

Turning to `CC(C)(C)NCC(O)c1cc(O)cc(O)c1.O=S(=O)(O)O` (centres undefined), the Inhibition with Klebsiella pneumoniae is 12.1%; with Candida albicans, 2.97%; in the test with Cryptococcus neoformans, -9.43%.

For the compound `CN1CCN2c3ncccc3Cc3ccccc3C2C1` (centres undefined) [MIRTAZAPINE], the Inhibition in the test with Klebsiella pneumoniae was found to be 5.61%; with Candida albicans, 4.27%; with Cryptococcus neoformans, 3.57%.

For `Cl.NCCc1ccc(O)c(O)c1` [DOPAMINE HYDROCHLORIDE], the Inhibition in the test on Klebsiella pneumoniae was 13.84%; in the test with Candida albicans it was -0.19%; in the test with Cryptococcus neoformans, -1.49%.

`Br.CN1[C@@H]2CC(OC(=O)[C@H](CO)c3ccccc3)C[C@H]1[C@@H]1O[C@@H]12.O.O.O` (some centres undefined): the Inhibition was 13.1% in the test with Klebsiella pneumoniae, 2.39% with Candida albicans and -4.17% with Cryptococcus neoformans.

`Cn1c(=O)c2nc[nH]c2n(C)c1=O.O` [THEOPHYLLINE]: the results for the Inhibition with Klebsiella pneumoniae, in the test with Candida albicans and in the test on Cryptococcus neoformans were 1.07%, 3.65% and 7.56%, respectively.

As for `C[C@H](CCC(=O)O)[C@H]1CC[C@H]2[C@@H]3[C@@H](O)C[C@@H]4C[C@H](O)CC[C@]4(C)[C@H]3CC[C@]12C` [URSODIOL], the Inhibition is 5.07% with Klebsiella pneumoniae, 3.21% in the test with Candida albicans and -2.96% in the test with Cryptococcus neoformans.

With `C=C(C)CN1CC[C@]23c4c5ccc(O)c4O[C@H]2c2[nH]c4ccccc4c2C[C@@]3(O)C1C5.Cl.O`, the Inhibition in the test on Klebsiella pneumoniae is 12.32%; in the test with Candida albicans, 1.9%; in the test with Cryptococcus neoformans, -7.24%.

As to `Nc1nc(F)nc2c1ncn2[C@@H]1O[C@H](CO)[C@@H](O)[C@@H]1O` [FLUDARABINE], the Inhibition is 6.42% with Klebsiella pneumoniae, 0.49% with Candida albicans and -5.72% in the test with Cryptococcus neoformans.

For the compound `Cc1c(O)c(=O)ccn1C` [DEFERIPRONE], the Inhibition with Klebsiella pneumoniae is 3.55%; in the test on Candida albicans, 4.97%; in the test on Cryptococcus neoformans it was -5.92%.

On to `CN1C(=O)CN=C(c2ccccc2)c2cc([N+](=O)[O-])ccc21` [NIMETAZEPAM], for which the Inhibition is 13.4% in the test with Klebsiella pneumoniae, 0.89% with Candida albicans and -7.7% in the test with Cryptococcus neoformans.

As to `CC(C)[C@]12O[C@H]1[C@@H]1O[C@]13[C@]1(O[C@H]1C[C@H]1C4=C(CC[C@@]13C)C(=O)OC4)[C@@H]2O` [TRIPTOLIDE], the Inhibition was 7.24% with Klebsiella pneumoniae, 1.65% in the test with Candida albicans and -8.43% in the test on Cryptococcus neoformans.

For the compound `Cl.O=C1c2cccc3c2[C@H](CCC3)CN1[C@@H]1CN2CCC1CC2` [PALONOSETRON HYDROCHLORIDE], the Inhibition was 8.73% in the test on Klebsiella pneumoniae, 2.55% with Candida albicans and -0.6% in the test on Cryptococcus neoformans.

Take `CNCC(O)c1ccc(O)cc1` (centres undefined) [OXEDRINE]: the Inhibition is -0.12% in the test on Klebsiella pneumoniae, 5.72% in the test on Candida albicans and 1.4% in the test with Cryptococcus neoformans.

Take `CC(=O)CC(c1ccccc1)c1c([O-])c2ccccc2oc1=O.[Na+]` (centres undefined) [WARFARIN SODIUM]: the results for the Inhibition in the test with Klebsiella pneumoniae, with Candida albicans and with Cryptococcus neoformans were 4.09%, 3.09% and 0.59%, respectively.

Source of the values: ChEMBL document CHEMBL4513141, “CO-ADD screening of NIH (USA) - Clinical Collection” (2021).
